In PubChem BioAssay (NCI):
This is part of a sample that, as a whole, favours compounds with a hit. Of some 83,000 tested, about 20% had one in any assay.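 Testing used 96-well plates and a 48-hour single-concentration exposure. Example: -40 means 40% of the starting cells died.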 The source made the active and inactive calls. The calls were made as follows: active = growth percent below 10; inactive = the rest.

Experiments:
Assay in all cases: NCI-60 one-dose screen, 48 h (100 = growth as untreated, 0 = no growth, -100 = all killed)
Details in all cases: 10 µM unless noted
NCI-H23 lung = test system: NCI-H23 lung
NCI-H226 lung = test system: NCI-H226 lung
NCI-H322M lung = test system: NCI-H322M lung
HOP-62 NSCLC = test system: HOP-62 NSCLC
NCI-H460 lung = test system: NCI-H460 lung
HOP-92 NSCLC = test system: HOP-92 NSCLC
NCI-H522 lung = test system: NCI-H522 lung
A549/ATCC NSCLC = test system: A549/ATCC NSCLC
786-0 renal = test system: 786-0 renal
COLO 205 colon = test system: COLO 205 colon

Measured: growth

Cn1c(-c2c(N)n(Cc3cccnc3)c3nc(C#N)c(C#N)nc23)nc2ccccc21
inactive: NCI-H23 lung 92.2% | NCI-H226 lung 98.4% | NCI-H322M lung 77% | HOP-62 NSCLC 95.3% | NCI-H460 lung 106% | NCI-H522 lung 76.4% | A549/ATCC NSCLC 94.6% | 786-0 renal 91% | COLO 205 colon 117%
active: HOP-92 NSCLC 2.81%

N=C1C(c2nc(-c3ccc(Br)cc3)cs2)=C(O)CN1CC1CCCO1 (stereo not given)
inactive: NCI-H23 lung 88.8% | NCI-H226 lung 103% | NCI-H322M lung 103% | HOP-62 NSCLC 18.5% | NCI-H460 lung 60.2% | HOP-92 NSCLC 69.6% | NCI-H522 lung 99.6% | A549/ATCC NSCLC 75.2% | 786-0 renal 61.7% | COLO 205 colon 90.8%

NS(=O)(=O)c1ccc(-n2nc(C(=O)N/N=C\c3ccc(F)cc3)cc2-c2ccc(Cl)cc2)cc1
inactive: NCI-H23 lung 84.2% | NCI-H226 lung 82.7% | NCI-H322M lung 89.6% | HOP-62 NSCLC 74.1% | NCI-H460 lung 99.4% | HOP-92 NSCLC 56% | NCI-H522 lung 78.4% | A549/ATCC NSCLC 95.1% | 786-0 renal 105% | COLO 205 colon 116%

CC/C=C\CCC/C=C1/C(=O)C=C[C@@H]1C/C=C\CCCC(=O)O
inactive: NCI-H23 lung 80.4% | NCI-H226 lung 90.3% | NCI-H322M lung 107% | HOP-62 NSCLC 100% | NCI-H460 lung 83.7% | HOP-92 NSCLC 75.3% | NCI-H522 lung 29.9% | A549/ATCC NSCLC 79.9% | 786-0 renal 85.2% | COLO 205 colon 85.8%

COc1cc(/C=C/C(=O)c2ccc(Nc3nc(Nc4ccc(F)cc4)nc(Nc4ccc(Cl)cc4)n3)cc2)cc(OC)c1OC
inactive: NCI-H23 lung 26.3% | NCI-H226 lung 61.1% | NCI-H322M lung 99.6% | HOP-62 NSCLC 82.1% | NCI-H460 lung 55.1% | HOP-92 NSCLC 38% | NCI-H522 lung 62.2% | A549/ATCC NSCLC 53.1% | 786-0 renal 66.4% | COLO 205 colon 78.5%

CN(C)CCNc1nc2ccccc2c2c1c1c(n2Cc2ccccc2)-c2ccccc2C1=O
active: NCI-H23 lung -74.8% | NCI-H226 lung -57.1% | NCI-H322M lung -79.5% | HOP-62 NSCLC -90.4% | NCI-H460 lung -98.6% | HOP-92 NSCLC -78.7% | NCI-H522 lung -69.2% | A549/ATCC NSCLC -73% | 786-0 renal -89.6% | COLO 205 colon -76.9%

Cc1ccc(-n2c(-c3ccccc3)c(-c3ccccc3)c3c(SCC(=O)n4[nH]c(N)cc4=O)ncnc32)cc1
inactive: NCI-H23 lung 90.8% | NCI-H226 lung 88.8% | NCI-H322M lung 101% | HOP-62 NSCLC 87.6% | NCI-H460 lung 103% | HOP-92 NSCLC 74.7% | NCI-H522 lung 79.6% | A549/ATCC NSCLC 92.5% | 786-0 renal 96.6% | COLO 205 colon 94.4%

Cc1ccc(-n2nc3c(c(C#N)c2=O)CC(c2ccccc2Cl)C([N+](=O)[O-])=C3O)cc1 (stereo not given)
inactive: NCI-H23 lung 101% | NCI-H226 lung 102% | NCI-H322M lung 101% | HOP-62 NSCLC 91% | NCI-H460 lung 99.3% | HOP-92 NSCLC 103% | NCI-H522 lung 89% | A549/ATCC NSCLC 95.4% | 786-0 renal 102% | COLO 205 colon 108%

COC(=O)c1ccc(CSc2nnc(-c3c(C)nc4ccc(C)cn34)o2)cc1
inactive: NCI-H23 lung 85.9% | NCI-H226 lung 95.2% | NCI-H322M lung 98.2% | HOP-62 NSCLC 89.6% | NCI-H460 lung 109% | HOP-92 NSCLC 92% | NCI-H522 lung 83.5% | A549/ATCC NSCLC 103% | 786-0 renal 91.8% | COLO 205 colon 117%

O=S(=O)(NCCCNc1cc(-c2c(-c3cccc(O)c3)nc3sccn23)ccn1)c1cccc(Cl)c1
inactive: NCI-H23 lung 49.1% | NCI-H226 lung 61.5% | NCI-H322M lung 85.5% | HOP-62 NSCLC 72.8% | NCI-H460 lung 47.3% | HOP-92 NSCLC 111% | NCI-H522 lung 44.1% | A549/ATCC NSCLC 66.5% | 786-0 renal 54.8% | COLO 205 colon 46.3%

C[C@@H]1N=C(c2ccc3ccccc3n2)Nc2nc3ccccn3c2C1=O
inactive: NCI-H23 lung 86.3% | NCI-H226 lung 94.4% | NCI-H322M lung 97.3% | HOP-62 NSCLC 75.1% | NCI-H460 lung 97.2% | HOP-92 NSCLC 97.2% | NCI-H522 lung 102% | A549/ATCC NSCLC 105% | 786-0 renal 98.3% | COLO 205 colon 113%

CC(C)Sc1nc(NNC(N)=S)c(C#N)c(-c2ccc(F)cc2)n1
inactive: NCI-H23 lung 102% | NCI-H226 lung 94.7% | NCI-H322M lung 99.1% | HOP-62 NSCLC 101% | NCI-H460 lung 102% | HOP-92 NSCLC 70.2% | NCI-H522 lung 85.2% | A549/ATCC NSCLC 92.5% | 786-0 renal 90.5% | COLO 205 colon 106%

O=C1NC(=Nc2ccc(Cl)cc2)S/C1=C\c1cn(-c2ccccc2)nc1-c1ccccc1
active: HOP-92 NSCLC -0.936%
inactive: NCI-H23 lung 93.4% | NCI-H226 lung 93.4% | NCI-H322M lung 89.5% | HOP-62 NSCLC 99.6% | NCI-H460 lung 44.6% | NCI-H522 lung 75.4% | A549/ATCC NSCLC 34.9% | 786-0 renal 85.5% | COLO 205 colon 96.7%

O=C1/C(=C/c2ccccc2)CCc2nc3ccccc3c(/C=C/c3ccc(Cl)cc3)c21
inactive: NCI-H23 lung 85.5% | NCI-H226 lung 92.3% | NCI-H322M lung 94.6% | HOP-62 NSCLC 110% | NCI-H460 lung 93.4% | HOP-92 NSCLC 79.8% | NCI-H522 lung 71.1% | A549/ATCC NSCLC 93.5% | 786-0 renal 99.8% | COLO 205 colon 104%

C=C1C(=O)O[C@H]2[C@H]1CC/C(COC(=O)C(=O)c1c[nH]c3ccc(OC)cc13)=C\CC[C@@]1(C)O[C@@H]21
active: NCI-H23 lung -28.1% | NCI-H226 lung -68.3% | NCI-H322M lung -70.5% | HOP-62 NSCLC -71.3% | NCI-H460 lung -53.9% | HOP-92 NSCLC -77.2% | NCI-H522 lung -61.3% | A549/ATCC NSCLC -62.7% | 786-0 renal -91% | COLO 205 colon -68.6%

O=C1C=C[C@]2(C[C@@H](c3cccc(C(F)(F)F)c3)O[C@@H](c3cccc(C(F)(F)F)c3)O2)O1
inactive: NCI-H23 lung 50.1% | NCI-H322M lung 74.3% | A549/ATCC NSCLC 27.3% | COLO 205 colon 12.1%
active: NCI-H226 lung -72.7% | HOP-62 NSCLC 4.06% | NCI-H460 lung 1.85% | HOP-92 NSCLC -5.73% | NCI-H522 lung -78.8% | 786-0 renal -88.8%

COc1ccc(N2CCN(c3nc(-c4cc(OC)c(OC)c(OC)c4)nc4ccccc34)CC2)cc1
inactive: NCI-H23 lung 81.1% | NCI-H226 lung 78.4% | NCI-H322M lung 91.4% | HOP-62 NSCLC 83.9% | NCI-H460 lung 87% | HOP-92 NSCLC 56.6% | NCI-H522 lung 55.1% | A549/ATCC NSCLC 80.5% | 786-0 renal 85.7% | COLO 205 colon 62.9%

COc1ccc(NC(=O)CSc2nc(C)c(C(C)=O)n2-c2ccc([N+](=O)[O-])cc2)cc1
inactive: NCI-H23 lung 88.2% | NCI-H226 lung 89% | NCI-H322M lung 92.7% | HOP-62 NSCLC 95.7% | NCI-H460 lung 103% | HOP-92 NSCLC 112% | NCI-H522 lung 88.9% | A549/ATCC NSCLC 90.6% | 786-0 renal 83.9% | COLO 205 colon 102%

NC(=S)N/N=C/Cc1ccccc1
inactive: NCI-H23 lung 99.6% | NCI-H226 lung 103% | NCI-H322M lung 105% | HOP-62 NSCLC 104% | NCI-H460 lung 110% | HOP-92 NSCLC 109% | NCI-H522 lung 100% | A549/ATCC NSCLC 90.6% | 786-0 renal 106% | COLO 205 colon 97.2%

COc1ccc2c(c1)C(=O)/C(=C/c1cccc(OCC(=O)Nc3nc(C)c(C)s3)c1)O2
inactive: NCI-H226 lung 71.8% | NCI-H322M lung 122% | HOP-62 NSCLC 94.8% | NCI-H460 lung 158% | A549/ATCC NSCLC 46.8%
active: NCI-H23 lung -38.6% | HOP-92 NSCLC -74.8% | NCI-H522 lung -72.4% | 786-0 renal -17.2% | COLO 205 colon -59.1%

O=c1oc2ccccc2c(Cl)c1Cl
inactive: NCI-H23 lung 60.6% | NCI-H226 lung 70.8% | NCI-H322M lung 91.5% | HOP-62 NSCLC 83.3% | NCI-H460 lung 103% | HOP-92 NSCLC 97.4% | NCI-H522 lung 22.9% | A549/ATCC NSCLC 89.6% | 786-0 renal 47.3% | COLO 205 colon 11.8%

S=C(Cc1ccc2c(c1)CCCC2)N1CCOCC1
inactive: NCI-H23 lung 98.4% | NCI-H226 lung 110% | NCI-H322M lung 94.8% | HOP-62 NSCLC 89.8% | NCI-H460 lung 107% | HOP-92 NSCLC 121% | NCI-H522 lung 81.3% | A549/ATCC NSCLC 93.2% | 786-0 renal 101% | COLO 205 colon 106%

Cc1ccc(Nc2nc(N)nc(CSCC(=O)NN)n2)cc1
inactive: NCI-H23 lung 98.8% | NCI-H226 lung 97.8% | NCI-H322M lung 100% | HOP-62 NSCLC 101% | NCI-H460 lung 107% | HOP-92 NSCLC 95.6% | NCI-H522 lung 96.7% | A549/ATCC NSCLC 107% | 786-0 renal 100% | COLO 205 colon 110%

COc1ccc(CN2C(=O)C(Cl)=C(Nc3cccc(C(F)(F)F)c3)C2=O)cc1
inactive: NCI-H23 lung 36.8% | NCI-H226 lung 49.5% | NCI-H322M lung 84.3% | HOP-62 NSCLC 28.3% | NCI-H460 lung 22% | NCI-H522 lung 40.6% | A549/ATCC NSCLC 59.2% | 786-0 renal 37.8% | COLO 205 colon 36.5%
active: HOP-92 NSCLC -17.2%

CCCCN(CCCC)CC(C)(C)C(O)c1ccc(OC)c2ccccc12 (stereo not given)
active: NCI-H23 lung -1.81% | HOP-92 NSCLC -9.57% | NCI-H522 lung 4.57%
inactive: NCI-H226 lung 51.7% | NCI-H322M lung 44.9% | HOP-62 NSCLC 73.7% | NCI-H460 lung 39.1% | A549/ATCC NSCLC 63.5% | 786-0 renal 58.4% | COLO 205 colon 71%

COc1ccccc1CNCCCN1C(=O)c2ccc3c4c(ccc(c24)C1=O)C(=O)N(CCCNCCCCN)C3=O
active: NCI-H23 lung -38.6% | NCI-H226 lung -56.5% | NCI-H322M lung -10.1% | HOP-62 NSCLC -31% | NCI-H460 lung -46.2% | HOP-92 NSCLC -16% | NCI-H522 lung -84% | A549/ATCC NSCLC -65% | 786-0 renal 0.16% | COLO 205 colon -81.5%

CCN1C(=O)N(CC)C2Nn3c(s/c(=C4\C(=O)N(C)c5ccccc54)c3=O)=NC21 (stereo not given)
inactive: NCI-H23 lung 44.3% | NCI-H226 lung 78.9% | NCI-H322M lung 75% | HOP-62 NSCLC 58.4% | NCI-H460 lung 22.6% | HOP-92 NSCLC 75.5% | A549/ATCC NSCLC 49.3% | 786-0 renal 27.8%
active: NCI-H522 lung 0.903% | COLO 205 colon 8.23%
